According to PubChem BioAssay AID1159580 (chemical genetic matrix, 2015):
Values joined by “and” are separate entries in the source; they are usually repeats but may differ in a detail not shown here. Equal values may be shown once. Among all 5,500 compounds or so, about 2,000 (36%) were called active. About 18% were inconclusive and are not listed. Rule as the data show it: active = normalized growth mostly below about 0.91 (no sharp cut-off); inconclusive = no clear call, values can overlap the other calls; inactive = mostly above about 0.92. The list shows a part of the results.

Test: chemical genetic growth profiling, strain panel (AID 1159580);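 also: tested at 20 µM; growth read once vehicle control cultures reached saturation at 30 °C; 1 = growth at the plate median or of vehicle wells; lower values mean less growth of the strain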
Conditions: S. cerevisiae deletion strains, growth OD

Measured: normalized growth

C[N+]1(CCCCC[N+]2(C)CCCC2)CCCC1
inactive: locus YAL013W, strain DEP1, stronger effect = lower value 1 and 0.986 | locus YAL021C, strain ccr4, stronger effect = lower value 0.99 | locus YAL026C, strain drs2, stronger effect = lower value 0.995 | locus YAL030W, strain snc1, stronger effect = lower value 1 | locus YAL040C, strain CLN3, stronger effect = lower value 0.976 | locus YBL061C, strain skt5, stronger effect = lower value 0.998 | locus YBR009C, strain hhf1, stronger effect = lower value 1 | locus YBR021W, strain FUR4, stronger effect = lower value 1.01 | locus YBR023C, strain chs3, stronger effect = lower value 0.989 | locus YBR171W, strain sec66, stronger effect = lower value 1 | locus YBR229C, strain ROT2, stronger effect = lower value 1.01 | locus YBR231C, strain swc5, stronger effect = lower value 0.986 | locus YBR279W, strain paf1, stronger effect = lower value 0.993 | locus YCL011C, strain gbp2, stronger effect = lower value 0.993 | locus YCL016C, strain dcc1, stronger effect = lower value 0.993 | locus YCL029C, strain bik1, stronger effect = lower value 1.04 | locus YCL061C, strain MRC1 (second series), stronger effect = lower value 0.994 | locus YCL061C, strain MRC1, stronger effect = lower value 0.995 | locus YCL069W, strain vba3, stronger effect = lower value 1 | locus YCR088W, strain abp1, stronger effect = lower value 0.999 | locus YDL005C, strain med2, stronger effect = lower value 0.983 | locus YDL035C, strain GPR1, stronger effect = lower value 1.01 | locus YDL040C, strain nat1, stronger effect = lower value 0.989 | locus YDL074C, strain BRE1, stronger effect = lower value 1.02 | locus YDL101C, strain DUN1, stronger effect = lower value 1.01 | locus YDL134C, strain PPH21, stronger effect = lower value 1.01 | locus YDL185W, strain tfp1, stronger effect = lower value 1.01 | locus YDL192W, strain arf1, stronger effect = lower value 1.02 | locus YDR001C, strain nth1, stronger effect = lower value 1 | locus YDR069C, strain doa4, stronger effect = lower value 0.995 | locus YDR101C, strain arx1, stronger effect = lower value 1.01 | locus YDR137W, strain rgp1, stronger effect = lower value 1.04 | locus YDR150W, strain NUM1, stronger effect = lower value 1 | locus YDR159W, strain sac3, stronger effect = lower value 0.991 | locus YDR162C, strain NBP2, stronger effect = lower value 1.01 | locus YDR195W, strain ref2 0.922 | locus YDR297W, strain sur2, stronger effect = lower value 1.01 | locus YDR318W, strain mcm21, stronger effect = lower value 1.02 | locus YDR334W, strain swr1, stronger effect = lower value 0.991 | locus YDR335W, strain msn5, stronger effect = lower value 0.991 | locus YDR363W, strain ESC2, stronger effect = lower value 0.985 | locus YDR388W, stronger effect = lower value 1.01 | locus YDR392W, strain spt3, stronger effect = lower value 1.01 | locus YDR502C, strain sam2, stronger effect = lower value 1.01 | locus YEL003W, strain gim4, stronger effect = lower value 0.997 | locus YEL037C, strain rad23, stronger effect = lower value 0.994 | locus YEL061C, strain CIN8 (second series), stronger effect = lower value 0.991 | locus YEL061C, strain CIN8, stronger effect = lower value 1 | locus YER002W, strain NOP16, stronger effect = lower value 1.01 | locus YER015W, strain faa2, stronger effect = lower value 0.993 | locus YER016W, strain bim1, stronger effect = lower value 0.995 | locus YER110C, stronger effect = lower value 1.02 | locus YER111C, strain swi4, stronger effect = lower value 0.983 | locus YER155C, strain BEM2 (second series), stronger effect = lower value 0.996 | locus YER155C, strain BEM2, stronger effect = lower value 0.997 | locus YER167W, strain BCK2, stronger effect = lower value 1 | locus YFR010W, strain ubp6, stronger effect = lower value 0.998 | locus YGL078C, strain dbp3, stronger effect = lower value 1.01 | locus YGL086W, strain mad1, stronger effect = lower value 0.996 | locus YGL167C, strain pmr1, stronger effect = lower value 1 | locus YGL173C, strain kem1, stronger effect = lower value 1 | locus YGL227W, strain vid30, stronger effect = lower value 0.984 | locus YGL240W, strain doc1, stronger effect = lower value 0.988 | locus YGL248W, strain PDE1, stronger effect = lower value 1.02 | locus YGL253W, strain hxk2, stronger effect = lower value 0.987 | locus YGR078C, strain PAC10, stronger effect = lower value 1.02 | locus YGR135W, strain pre9, stronger effect = lower value 1.01 | locus YGR229C, strain SMI1, stronger effect = lower value 1.01 | locus YGR252W, strain gcn5, stronger effect = lower value 1 | locus YHR013C, strain ard1, stronger effect = lower value 0.962 | locus YHR027C, strain rpn1, stronger effect = lower value 0.998 | locus YHR030C, strain SLT2, stronger effect = lower value 1.01 | locus YHR079C, strain IRE1 (second series), stronger effect = lower value 1.02 | locus YHR094C, strain hxt1, stronger effect = lower value 1.01 | locus YHR129C, strain ARP1, stronger effect = lower value 1.01 | locus YHR142W, strain chs7, stronger effect = lower value 0.997 | locus YHR200W, strain rpn10, stronger effect = lower value 1 | locus YIL066C, strain RNR3, stronger effect = lower value 1.01 | locus YIL073C, strain SPO22, stronger effect = lower value 1.05 | locus YIL125W, strain kgd1, stronger effect = lower value 1.02 | locus YIR030C, strain dcg1, stronger effect = lower value 1.01 | locus YJL092W, strain hpr5, stronger effect = lower value 0.997 | locus YJL095W, strain BCK1 (second series), stronger effect = lower value 0.993 | locus YJL095W, strain BCK1, stronger effect = lower value 1.03 | locus YJL115W, strain asf1, stronger effect = lower value 0.988 | locus YJL129C, strain trk1, stronger effect = lower value 0.992 | locus YJL134W, strain LCB3, stronger effect = lower value 1 | locus YJL154C, strain vps35, stronger effect = lower value 0.995 | locus YJL164C, strain tpk1, stronger effect = lower value 0.995 | locus YJL166W, strain qcr8, stronger effect = lower value 0.999 | locus YJL168C, strain set2, stronger effect = lower value 1.01 | locus YJL187C, strain SWE1 (second series), stronger effect = lower value 1.02 | locus YJL187C, strain SWE1, stronger effect = lower value 1
